{
  "source": "PubChem BioAssay AID624331",
  "about": "(National Center for Advancing Translational Sciences (NCATS), 2012)",
  "note": "Records with an inconclusive call do not appear. Where a call stands in place of a potency, no number is given. The source made the active and inactive calls. Calls come from the whole dose curve; as a rule, active = well fitted activation curve with a large enough effect; inconclusive = small, poorly fitted or top-dose-only effect; inactive = no such curve, though single readings can be large or run the other way.",
  "data": [
    {"experiment": "qHTS assay for re-activators of p53 using a Luc reporter: Hit Validation with no p53 Expressed", "settings": "p53-null cells, luciferase reporter counter-screen; series mostly up to 46.1 µM", "method_in_brief": "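Without p53 expression, cells (1000/well, Opti-MEM + 10% FBS) were exposed 24 h at 37 deg C to compounds in a 1:5 series from 10 mM stock (top 46.1 µM in well). Luminescent signal read 10 min after Amplite addition; actives flag unspecific activation.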", "values": [
      {"smiles": "CNC(=S)N/N=C(\\C)c1ccc(N2CCOCC2)cc1", "Potency": "inactive"},
      {"smiles": "CN(NC1CC(=O)N(c2ccccc2)C1=O)c1ccccc1", "note": "(centres undefined)", "Potency": "inactive"},
      {"smiles": "Cc1ccc(C)n1-c1cccc(NC(=O)c2ccccc2)c1", "Potency": "inactive"},
      {"smiles": "O=C1/C(=C/c2ccco2)SC(=S)N1CCC(=O)N1CCCCC1CCO", "note": "(centres undefined)", "Potency": "inactive"},
      {"smiles": "O=C(Nc1cccnc1)Nc1ccc(Br)cc1Cl", "Potency": "inactive"},
      {"smiles": "COc1cccc(/C=N/NC(=O)c2nc(-c3ccccc3)cc(-c3ccccc3)n2)c1O", "Potency": "inactive"},
      {"smiles": "CS(=O)(=O)N1CCC(C(=O)Nc2cc(Cl)c(Cl)cc2Cl)CC1", "Potency": "inactive"},
      {"smiles": "N#CC1=C(N)N2C(=C(C#N)C13CCCCC3)SC1CCCCC12O", "note": "(centres undefined)", "Potency": "inactive"},
      {"smiles": "O=C(NOCc1ccccc1)c1ccccc1", "Potency": "inactive"},
      {"smiles": "CCOC(=O)c1c(NC(=O)CN2CCCc3ccccc32)sc(C)c1C", "Potency": "inactive"},
      {"smiles": "O=C(Nc1nc2ccccc2s1)c1ccc2c(c1)OCO2", "Potency": "inactive"},
      {"smiles": "COc1ccc(/C=N/Nc2nncc3ccccc23)cc1", "Potency": "inactive"},
      {"smiles": "C/C(=C\\COc1ccc2ccc(=O)oc2c1)CC[C@@H](O)C(C)(C)O", "Potency": "inactive"},
      {"smiles": "O=c1[nH]c(N/N=C/c2ccc(O)cc2)nc2ccccc12", "Potency": "inactive"},
      {"smiles": "Cc1cc(NC(c2cccnc2)c2ccc3cccnc3c2O)no1", "note": "(centres undefined)", "Potency": "inactive"},
      {"smiles": "CCOCC(=O)Nc1nc2ccc(OCC)cc2s1", "Potency": "inactive"},
      {"smiles": "CC(=O)Nc1ccc2oc(-c3ccccc3Br)nc2c1", "Potency": "inactive"},
      {"smiles": "CC(=O)NC1=C(Nc2ccc(N(C)C)cc2)C(=O)c2ccccc2C1=O", "Potency": "inactive"},
      {"smiles": "Cc1cccc(-n2c(O)c(C=Nc3ccccc3N)c(=O)[nH]c2=O)c1", "Potency": "inactive"},
      {"smiles": "Nc1c(C(=O)c2ccc(Cl)cc2)oc2ccccc12", "Potency": "inactive"},
      {"smiles": "Cc1cc(C(=O)N2CCN(c3ccccc3Cl)CC2)c(C)o1", "Potency": "inactive"},
      {"smiles": "COc1ccc(-c2csc(NCc3ccco3)n2)cc1C", "Potency": "inactive"},
      {"smiles": "Oc1ccc(N=Cc2c(O)ccc3ccccc23)cc1", "Potency": "inactive"},
      {"smiles": "COc1ccc(S(=O)(=O)NC2CC(C)(C)NC(C)(C)C2)c2ccccc12", "Potency": "inactive"},
      {"smiles": "O=C(O)c1ccc(N/N=C/c2ccc3ncccc3c2)cc1", "Potency": "inactive"},
      {"smiles": "Cc1cccc(Nc2cc(=O)[nH]c(=O)[nH]2)c1C", "Potency": "inactive"},
      {"smiles": "Cc1cc(Oc2ccccc2)nc(-c2ccccc2O)n1", "Potency": "inactive"},
      {"smiles": "CCOCCCNc1nc2c([nH]1)c(=O)n(C)c(=O)n2C", "Potency": "inactive"},
      {"smiles": "c1ccc(-n2ncc3c(N4CCCCC4)ncnc32)cc1", "Potency": "inactive"},
      {"smiles": "CCCN(C(=O)c1cccc(S(=O)(=O)N2CCCc3ccccc32)c1)C1CCS(=O)(=O)C1", "note": "(centres undefined)", "Potency": "inactive"},
      {"smiles": "Cc1ccc(S(=O)(=O)NCC(=O)NCC(=O)N2CCC(C)CC2)cc1", "Potency": "inactive"},
      {"smiles": "CC(=O)N/C(=C/c1ccc2c(c1)OCO2)C(=O)Nc1ccccc1", "Potency": "inactive"},
      {"smiles": "Cc1ccc(C(=O)OC(C)C(=O)Nc2ccc3c(c2)OCO3)c(O)c1", "note": "(centres undefined)", "Potency": "inactive"},
      {"smiles": "O=C(NC(=S)Nc1ccccc1Br)C1CCCCC1", "Potency": "inactive"},
      {"smiles": "NNc1nc(NCc2ccccc2)nc(N2CCOCC2)n1", "Potency": "inactive"},
      {"smiles": "Cc1ccc(C(=O)Nc2cnc3sc(C)nn3c2=O)cc1", "Potency": "inactive"},
      {"smiles": "Cc1cc(C)cc(NC(=O)CSc2nnc(-c3ccccc3C)o2)c1", "Potency": "inactive"},
      {"smiles": "CCCN1C(=O)SC(CC(=O)Nc2ccccc2C)C1=O", "note": "(centres undefined)", "Potency": "inactive"},
      {"smiles": "COc1cc(C(=O)NCC(=O)Nc2c(C)cccc2C)ccc1OCc1ccccc1", "Potency": "inactive"}
    ]}
  ]
}
